Data on 19 compounds can be found in PubChem BioAssay.

Experiment [1] is described as follows: modulation of C. elegans fzo-1 (AID 1259413).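 Also: fzo-1 mutant C. elegans worms in liquid wells.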 The following applies: C. elegans fzo-1 modulator screen, mean read-out; stronger effect = higher value.
Experiment [2] can be described thus: differential killing of epithelial or mesenchymal cells, primary screen, imaging, PC-3E GFP, TEM4-18 mCherry, co-culture (AID 1345086;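 active = compounds killing one labelled cell type while sparing the other, by normalised counts and ratio limits, not self-fluorescent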;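 as to all read-outs here: cells exposed to compound for 72 h before imaging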;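 as to red/green cell ratio (normalised): normalised mesenchymal count divided by normalised epithelial count so high means epithelial killing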). The note with it: imaging cell counts, at 1 µM; for red/green cell ratio (normalised): actives lie on both sides, counts scaled to control wells, 1 = unselective.
Experiment [3] can be described thus: growth inhibition of DIPG glioma cells, dose response, cell-based, SU-DIPG-XVII, MIPE5.0, CellTiter-Glo, qHTS (AID 1347060; cut-off not given, nearly all actives have AC50 up to about 26 µM;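 as to AC50: cells exposed to compound for 48 hours before viability readout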). The note with it: SU-DIPG-XVII viability, CellTiter-Glo ATP luminescence.
A short description of experiment [4]: growth inhibition of DIPG glioma cells, dose response, cell-based, SU-DIPG-XIII, MIPE5.0, CellTiter-Glo, qHTS (AID 1347064; cut-off not given, nearly all actives have AC50 up to about 23 µM). The note with it: SU-DIPG-XIII viability, CellTiter-Glo ATP luminescence.
Experiment [5] has as its system Aerobactin synthetase IucA (Klebsiella pneumoniae). The experiment in a line: IucA aerobactin synthetase inhibitors, biochemical, Tocris library, absorbance (AID 1345561).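 Also: 100% = enzyme without compound and 0% = no enzyme.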 The following applies: purified IucA enzyme assay, absorbance (OD) read-out; stronger effect = lower value;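 tested at 8 µM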.
The nature of experiment [6]: growth inhibition of DIPG glioma cells, dose response, cell-based, SU-DIPG-XIII, MIPE4.0, CellTiter-Glo, qHTS (AID 1347061; cut-off not given, nearly all actives have AC50 up to about 37 µM;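 also: cells exposed to compound for 48 hours before readout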). The note with it: SU-DIPG-XIII viability, CellTiter-Glo ATP luminescence.
Experiment [7] can be described thus: growth inhibition of DIPG glioma cells, dose response, cell-based, JHH-DIPG-1, MIPE4.0, CellTiter-Glo, qHTS (AID 1347062; cut-off not given, nearly all actives have AC50 up to about 27 µM;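 as to AC50: cells exposed to compound for two days before readout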). The following applies: JHH-DIPG-1 viability, CellTiter-Glo ATP luminescence. For orientation: ATP-based viability assays read luminescence as a measure of living cells.
The nature of experiment [8]: growth inhibition of DIPG glioma cells, dose response, cell-based, SU-DIPG-IV, MIPE4.0, CellTiter-Glo, qHTS (AID 1347063; cut-off not given, nearly all actives have AC50 up to about 30 µM;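 also: compound exposure lasted 48 hours before the viability readout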). The note with it: SU-DIPG-IV viability, CellTiter-Glo ATP luminescence.
Where [9] appears, read: measured here: epithelial PC-3E GFP cell survival.
The mark [10] stands for this setting: measured here: mesenchymal TEM4-18 mCherry cell survival.

Records with an inconclusive call do not appear. Calls of active or inactive are those of the source. Unless noted, no rule for the calls is given here.

Take `Nc1[nH]c(=O)ncc1F`: the mean signal in experiment [1] was 243 (inactive). In addition, the red/green cell ratio (normalised) in experiment [2] is 1.01 (inactive). Besides, the figures for the normalised cell number in experiment [2] (setting [9]) and in experiment [2] (setting [10]) were 0.89 and 0.9, respectively. In addition, the compound was called inactive in experiment [3] and in experiment [4].
By remaining activity is commonly meant the signal under treatment as a percentage of the control signal. In the case of `CCC1=C(C)CN(C(=O)NCCc2ccc(S(=O)(=O)NC(=O)NC3CCC(C)CC3)cc2)C1=O` (stereo unspecified), the mean signal in experiment [1] was 255 (inactive). Besides, in experiment [2], the red/green cell ratio (normalised) was 0.86 (inactive). For the same compound, the values for the normalised cell number in experiment [2] (setting [9]) and in experiment [2] (setting [10]) were 1.22 and 1.05, respectively. Further, in experiment [5], the remaining activity is 90.7% (inactive). The outcome in experiment [3], in experiment [6], in experiment [7], in experiment [8] and in experiment [4] was inactive.
Consider `COc1ccc(C2CNC(=O)C2)cc1OC1CCCC1` (stereo unspecified), for which, in experiment [1], the mean signal was 251 (inactive). In experiment [2], the red/green cell ratio (normalised) is 0.93 (inactive). Also, the results for the normalised cell number in experiment [2] (setting [9]) and in experiment [2] (setting [10]) were 1.05 and 0.97, respectively. In experiment [5], the remaining activity is 98.4% (inactive). The call in experiment [3], in experiment [7], in experiment [8] and in experiment [4] was inactive.
Turning to `CN1CCC(=C2c3ccccc3CC(=O)c3sccc32)CC1`, the mean signal in experiment [1] is 231 (inactive). Moreover, the red/green cell ratio (normalised) in experiment [2] was 0.94 (inactive). The normalised cell number came to 1.17 in experiment [2] (setting [9]) and 1.1 in experiment [2] (setting [10]). Moreover, in experiment [5], the remaining activity was 118% (inactive). The outcome in experiment [3] and in experiment [7] was inactive.
Regarding `CC(C)(C#N)c1cc(Cn2cncn2)cc(C(C)(C)C#N)c1`, in experiment [1], the mean signal is 266 (inactive). Besides, in experiment [2], the red/green cell ratio (normalised) was 1.37 (inactive). Further, the normalised cell number was found to be 0.74 in experiment [2] (setting [9]) and 1.02 in experiment [2] (setting [10]). Moreover, the call in experiment [3], in experiment [6] and in experiment [7] was inactive.
Turning to `CC(C)NCC(O)COc1ccc(COCCOC(C)C)cc1` (stereo unspecified), the mean signal in experiment [1] is 229 (inactive). In addition, the red/green cell ratio (normalised) in experiment [2] was 0.9 (inactive). Moreover, the normalised cell number stood at 1.05 in experiment [2] (setting [9]) and 0.94 in experiment [2] (setting [10]). The remaining activity in experiment [5] is 120% (inactive). Further, the call in experiment [6], in experiment [7] and in experiment [8] was inactive.
On to `COc1cc(OC)c(C(=O)CCCN2CCCC2)c(OC)c1`, for which, in experiment [1], the mean signal was 255 (inactive). Further, in experiment [2], the red/green cell ratio (normalised) is 0.81 (inactive). The normalised cell number in experiment [2] (setting [9]) stood at 1.24; in experiment [2] (setting [10]) it was 1. In addition, the result in experiment [3], in experiment [6], in experiment [7], in experiment [8] and in experiment [4] was inactive.
As usually defined, the AC50 is the concentration giving half of the maximal activity seen. Take `CN1CCC(=C2c3ccccc3C=Cc3ccccc32)CC1`: in experiment [1], the mean signal was 251 (inactive). The red/green cell ratio (normalised) in experiment [2] was 1.06 (inactive). Further, the values for the normalised cell number in experiment [2] (setting [9]) and in experiment [2] (setting [10]) were 0.91 and 0.97, respectively. Moreover, the remaining activity in experiment [5] was 104% (inactive). The compound was called inactive in experiment [3] and in experiment [4]. In experiment [6], the AC50 was 23.5 µM (active).
As to `COC(=O)C1=C(C)NC(C)=C(C(=O)OC(C)C)C1c1cccc2nonc12` (stereo unspecified), the mean signal in experiment [1] is 273 (inactive). The red/green cell ratio (normalised) in experiment [2] was 1.19 (inactive). For the same compound, the normalised cell number was 0.87 in experiment [2] (setting [9]) and 1.04 in experiment [2] (setting [10]). Besides, the remaining activity in experiment [5] was 109% (inactive). Also, the call in experiment [7] and in experiment [8] was inactive.
Turning to `Cc1[nH]c(=O)c(C#N)cc1-c1ccncc1`, the mean signal in experiment [1] is 234 (inactive). The red/green cell ratio (normalised) in experiment [2] was 1.2 (inactive). Also, the normalised cell number in experiment [2] (setting [9]) was found to be 1.05; in experiment [2] (setting [10]), 1.26. In addition, the compound was called inactive in experiment [3].
As to `CC(C)NCC(O)COc1ccc(CCOCC2CC2)cc1` (stereo unspecified), in experiment [1], the mean signal was 281 (inactive). In addition, the red/green cell ratio (normalised) in experiment [2] is 0.81 (inactive). Also, the values for the normalised cell number in experiment [2] (setting [9]) and in experiment [2] (setting [10]) were 1.26 and 1.02, respectively. Moreover, in experiment [5], the remaining activity is 100% (inactive). Moreover, the compound was called inactive in experiment [3], in experiment [6], in experiment [7], in experiment [8] and in experiment [4].
As for `CNS(=O)(=O)Cc1ccc2[nH]cc(CCN(C)C)c2c1`, the mean signal in experiment [1] was 224 (inactive). Further, the red/green cell ratio (normalised) in experiment [2] is 1.17 (inactive). The normalised cell number in experiment [2] (setting [9]) was found to be 1.07; in experiment [2] (setting [10]) it was 1.25. The remaining activity in experiment [5] is 127% (inactive). The outcome in experiment [6], in experiment [7] and in experiment [8] was inactive.
Take `CC[C@@]1(O)C(=O)OCc2c1cc1n(c2=O)Cc2cc3c(CN(C)C)c(O)ccc3nc2-1`: the mean signal in experiment [1] was 251 (inactive). Moreover, in experiment [2], the red/green cell ratio (normalised) was 1.81 (inactive). Further, the normalised cell number stood at 0.19 in experiment [2] (setting [9]) and 0.34 in experiment [2] (setting [10]). Moreover, the AC50 in experiment [3] is 0.0525 µM (active); in experiment [7] it was 8.33 µM (active); in experiment [8], 0.332 µM (active).
In the case of `CCOc1cc(CC(=O)N[C@@H](CC(C)C)c2ccccc2N2CCCCC2)ccc1C(=O)O`, the mean signal in experiment [1] is 247 (inactive). Besides, the red/green cell ratio (normalised) in experiment [2] was 0.96 (inactive). Also, the normalised cell number is 1.2 in experiment [2] (setting [9]) and 1.16 in experiment [2] (setting [10]). For the same compound, in experiment [5], the remaining activity is 120% (inactive). Besides, the outcome in experiment [3], in experiment [7] and in experiment [8] was inactive.
As for `CN1CCC(=C2c3ccccc3CCc3sccc32)CC1`, in experiment [1], the mean signal was 277 (inactive). Moreover, the red/green cell ratio (normalised) in experiment [2] is 0.85 (inactive). The normalised cell number worked out at 1.11 in experiment [2] (setting [9]) and 0.94 in experiment [2] (setting [10]). Besides, in experiment [3], the result was inactive. In experiment [6], the AC50 was 16.6 µM (active).
With `COC1=C(OC)C(=O)C(CCCCCCCCCCO)=C(C)C1=O`, the mean signal in experiment [1] is 254 (inactive). The red/green cell ratio (normalised) in experiment [2] was 0.83 (inactive). The normalised cell number in experiment [2] (setting [9]) amounted to 1.18; in experiment [2] (setting [10]), 0.98. For the same compound, the result in experiment [3] was inactive.
Turning to `CCOC(=O)c1ncn2c1CN(C)C(=O)c1cc(F)ccc1-2`, in experiment [1], the mean signal was 276 (inactive). Also, in experiment [2], the red/green cell ratio (normalised) is 0.89 (inactive). The values for the normalised cell number in experiment [2] (setting [9]) and in experiment [2] (setting [10]) were 0.95 and 0.84, respectively. Besides, in experiment [5], the remaining activity was 110% (inactive). The outcome in experiment [3], in experiment [6] and in experiment [8] was inactive.
For `CCCOc1ccc(C(=O)OCCN(CC)CC)cc1N`, the mean signal in experiment [1] is 287 (active). Moreover, in experiment [2], the red/green cell ratio (normalised) is 1.08 (inactive). Further, the normalised cell number in experiment [2] (setting [9]) was 1.2; in experiment [2] (setting [10]), 1.3. Moreover, the call in experiment [3], in experiment [7], in experiment [8] and in experiment [4] was inactive.
`COc1cc2nc(N3CCN(C(=O)C4COc5ccccc5O4)CC3)nc(N)c2cc1OC` (stereo unspecified): in experiment [1], the mean signal is 219 (inactive). Moreover, the red/green cell ratio (normalised) in experiment [2] was 0.65 (inactive). Besides, the values for the normalised cell number in experiment [2] (setting [9]) and in experiment [2] (setting [10]) were 1.28 and 0.83, respectively. Further, the outcome in experiment [6] was inactive.
